Hit rate of the full screen: of about 94,000 compounds, about 6,200 (6.6%) were called active. Inconclusive results (about 31%) are left out. Calls follow the shape of the dose curve; as a rule, active = well fitted inhibition curve with a large enough effect; inconclusive = small, poorly fitted or top-dose-only effect; inactive = flat fitted curve, though single readings scatter. The full list was thinned out, with actives kept by preference.
Assay: Cytotoxic Profiling in HEK 293 Cell Line of Diverse Libraries Using Quantitative High-Throughput Screening; also: nearly all actives have a fitted effect of over 60% in size
Settings: HEK 293 viability, ATP luminescence (CellTiter-Glo), 48-72 h; series mostly up to 115 µM; activity change, negative = cytotoxicity: at the top concentration
In short: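 HEK 293 cells at 250 cells/well were exposed to compounds by pintool transfer for 48 or 72 hr at 37 degree Celsius, 5% CO2. Viability was read as ATP-coupled luminescence with CellTiter-Glo after 10 min at room temperature.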
% is scaled to controls: 0 for no effect and ±100 for the full control effect; potency is read from the fitted curve at half-maximal effect.

| SMILES | Potency | activity change, negative = cytotoxicity | outcome |
| --- | --- | --- | --- |
| O=C(Cc1cccc(F)c1)N1CCCC(Cc2nncn2-c2ccccc2)C1 (stereo not drawn) |  | -7.97% (inactive) |  |
| Cc1ccc(Nc2ccnc(N3CCCC3C(=O)N3CCC(Cc4ccccc4)CC3)n2)cc1 (stereo not drawn) | 14.1 µM (active) |  |  |
| Cc1cnc(C(=O)N2CC[C@H](CO)[C@H](N(C)C)C2)cn1 |  |  | inactive |
| NS(=O)(=O)c1ccc(F)c(C(=O)NCc2noc(-c3ccco3)n2)c1 |  | -23.5% (inactive) |  |
| COc1cccc([S+](=O)([O-])N2CCCC3(CC(c4cccc(C(F)(F)F)c4)=NO3)C2)c1 (stereo not drawn) |  | -20.1% (inactive) |  |
| COc1cccc(CN2Cc3nc(Nc4cccc(F)c4)ccc3OCC2=O)c1 | 89.1 µM (active) |  |  |
| CCOC(=O)C1=C(C)NC(=O)NC1c1ccccc1 (stereo not drawn) |  | -2.03% (inactive) |  |
| CNC(=O)c1cc(C2CC2)nc2onc(C3CCCN(C(=O)C4CC4)C3)c12 (stereo not drawn) |  | -20.2% (inactive) |  |
| O=C(COc1ccc(F)cc1)N1CCC2(CC1)NCCc1c2[nH]c2ccccc12 | 44.7 µM (active) |  |  |
| CC(=O)N1Cc2ccccc2CC2(CCN(Cc3cccnc3)CC2)C1 |  | -5.64% (inactive) |  |
| CCOc1ccc(NC(=O)Cn2nc3n(c2=O)CCN(Cc2ccccc2C)C3=O)cc1 |  | -10.7% (inactive) |  |
| O=C(N[C@@H]1CN(C(=O)c2ccc3nc[nH]c3c2)CC[C@@H]1CO)C1CC1 |  | -3.61% (inactive) |  |
| Cc1cccc(C(=O)N2CCC(CC(=O)NCc3ccccc3)C2)c1 (stereo not drawn) |  | -0.159% (inactive) |  |
| Cc1ccccc1CN1CCC(N2CCCC(C(=O)NC3CC3)C2)CC1 (stereo not drawn) |  | -0.659% (inactive) |  |
| O=C(CCC1CCN(C(=O)c2ccccc2F)CC1)Nc1cccc(Cl)c1 | 12.6 µM (active) |  |  |
| O=C1CCN(Cc2ccc(C(F)(F)F)cc2)CCCOCCN1 |  | -16.5% (inactive) |  |
| CC(C)CC(=O)N1CCN(c2nnc3ccccn23)CC1 |  |  | inactive |
| CCOCC(=O)Nc1nn(-c2cccc(F)c2)c2cccc(N3CCOC3=O)c12 |  | -23.7% (inactive) |  |
| C=CCCCC(=O)Nc1ccc(NC(=O)C(C)(C)C)c(OC)c1 |  | -9.37% (inactive) |  |
| CC1=C[C@@H](CN2CCOCC2)[C@H](C(C)C)C[C@H]1Cc1nnc(-c2ccc([N+](=O)[O-])cc2)o1 | 39.8 µM (active) |  |  |
| O=C(CCC1CCN(S(=O)(=O)c2ccccc2)CC1)NCc1ccccn1 |  | -11.2% (inactive) |  |
| COCCNC(=O)[C@@H]1C[C@H](Oc2ccccc2)CN1C(=O)c1ccccn1 |  | -0.692% (inactive) |  |
| CCOc1ccc(NC(=O)c2ccc3c(c2)N(C)C2CCCN2C3=O)cc1 (stereo not drawn) |  | -4.25% (inactive) |  |
| COc1ccc(OCc2nc(C(=O)N3CCCC(C)(CO)C3)co2)cc1 (stereo not drawn) |  | -24.8% (inactive) |  |

| SMILES | Potency | activity change, negative = cytotoxicity | outcome |
| --- | --- | --- | --- |
| CCCNC(=O)N(C1CCOCC1)C1CCN(S(=O)(=O)c2ccc(F)cc2)CC1 |  | 14.9% (inactive) |  |
| O=S(=O)(Cc1ccccc1)N1CCCC(Cc2nncn2CC2CC2)C1 (stereo not drawn) |  |  | inactive |
| O=C(NC1CCCN(c2cc(-c3ccc(F)cc3)[nH]n2)C1)c1ccc(Br)cc1 (stereo not drawn) | 39.8 µM (active) |  |  |
| O=c1n(CCN2CCN([S+](=O)([O-])c3ccccc3)CC2)nc2n1CCCC2 |  | -11.1% (inactive) |  |
| COCC(=O)NC1CCC12CCN(C(=O)CCCc1ccccc1)CC2 (stereo not drawn) |  | 1.14% (inactive) |  |
| O=C(N[C@@H]1CN(Cc2cccnc2)C[C@H]1CO)c1cccnc1 |  |  | inactive |
| CCC(=O)N1CCC(c2nc(C3CCOCC3)no2)C1 (stereo not drawn) |  | 8.65% (inactive) |  |
| CC1CCC2(CC1)NC(=O)N(CC(=O)NCc1ccco1)C2=O (stereo not drawn) |  | 4.68% (inactive) |  |
| O=C(Nc1ccccc1Br)N1CCC2(CC1)SCC(=O)N2Cc1ccco1 |  | -26.1% (inactive) |  |
| Cn1cc(C#N)cc1-c1nc(COc2ccccc2)nn1CC(F)(F)F |  | -25% (inactive) |  |
| O=C(c1cn[nH]c1-c1ccccc1)N1CCC2(CC1)CC(O)CCO2 (stereo not drawn) |  |  | inactive |
| Cc1ccc(S(=O)(=O)N[C@@H]2CCOC[C@H]2OCC(=O)O)cc1 |  | 0.393% (inactive) |  |
| CN1C[C@H](NS(C)(=O)=O)CCC[C@@H](C(=O)N(C)Cc2cccnc2)CC1=O |  | 1.06% [at 172 µM] (inactive) |  |
| CC1=Nc2cc(C(=O)NCc3ccc(C)cc3)ccc2Sc2ccc(Cl)cc21 | 31.6 µM (active) |  |  |
| CN1Cc2ncnc(N3CCCCC3)c2CN(c2ccccc2)C1=O |  | -7.24% [at 172 µM] (inactive) |  |
| O=C(C1CC=CC1)N1CCC2(CC1)NCCc1c2[nH]c2ccccc12 | 39.8 µM (active) |  |  |
| O=C1NCCCCCN(Cc2cccnc2)[C@@H]2CN(C(=O)C3CCCCC3)CC[C@@H]12 |  | -21.9% (inactive) |  |
| O=c1[nH]c(N2CCOCC2)nc2c1CCN(Cc1cccc(F)c1)CC2 |  | -0.181% (inactive) |  |
| c1c[nH]c(CNC[C@H]2Cn3ccnc3CO2)n1 |  | -7.47% [at 230 µM] (inactive) |  |
| COc1ccc(Nc2cc3c(nc2-c2ccccc2)nc(C(=O)NCCN(C)C)n3C)cn1 |  | -23.9% (inactive) |  |
| CC(C)Oc1ccc(CN2CCCC(COc3ccccc3C(=O)N3CCCC3)C2)cc1 (stereo not drawn) | 39.8 µM (active) |  |  |
| O=c1[nH]c(C2CCN(Cc3ccc(F)cc3)CC2)nn1Cc1ccccc1 |  |  | inactive |
| CNC(=O)[C@@H](Cc1ccccc1)N1CCC[C@H]1C(=O)NCC1CC1 |  | -15% [at 172 µM] (inactive) |  |
| O=c1c2ccccc2cnn1CCNC1CCC2(CCNCC2)CC1 | inactive |  |  |
